As a reminder, the inhibition is the change of the read-out against control, counted positive when it falls.

Assay [1] is described as follows: antimalarial activity against Dd2 strain (AID 2302;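 active means growth inhibition above 50% at the single 2 µM test dose, taken to imply half-maximal potency below 2 µM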;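 further: 0% = DMSO untreated growth and 100% = chloroquine plus artemisinin killed control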). Particulars: P. falciparum Dd2 in RBCs, LDH growth readout, 72 h; at 2 µM; stronger effect = higher value.
Assay [2] in a line: HepG2 cytotoxicity, primary screen, cytotoxicity control for P. falciparum antimalarial project, cell-based, ATP luminescence (AID 2303;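 active means inhibition above 50%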;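 further: 0% = DMSO wells and 100% = digitonin-killed cells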). Particulars: HepG2 viability, 24-48 h, at 10 µM, stronger effect = higher value.
The target in assay [3] is L-lactate dehydrogenase (Plasmodium falciparum (isolate CDC / Honduras)) (UniProt Q27743). Description: PfLDH activity inhibition – cell lysate, 3D7 strain, counter-screen for P. falciparum growth inhibition project (AID 2304).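 Further: 0% = vehicle and 100% = reference inhibitor.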 Conditions: P. falciparum 3D7 crude extract, LDH APAD/NBT absorbance; at 2 µM; stronger effect = higher value. In general terms: The purpose of a counterscreen is to sort out artefacts and off-target activity.
Chain of L-lactate dehydrogenase (Plasmodium falciparum (isolate CDC / Honduras)) (Q27743 whole entry, looked up): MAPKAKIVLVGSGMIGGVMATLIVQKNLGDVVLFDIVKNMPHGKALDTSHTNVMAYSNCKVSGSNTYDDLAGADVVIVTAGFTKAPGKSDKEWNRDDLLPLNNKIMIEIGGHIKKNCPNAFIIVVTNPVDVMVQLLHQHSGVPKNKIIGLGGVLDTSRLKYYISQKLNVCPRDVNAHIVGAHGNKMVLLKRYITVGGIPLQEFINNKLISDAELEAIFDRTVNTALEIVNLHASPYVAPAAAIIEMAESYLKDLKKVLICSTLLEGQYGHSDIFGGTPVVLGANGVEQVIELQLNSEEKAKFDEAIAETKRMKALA

A short description of assay [4]: inhibition of 3D7 malaria parasite growth – strain 3D7 (AID 2306).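 Further: 0% = DMSO wells and 100% = chloroquine plus artemisinin control wells.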 Conditions: P. falciparum 3D7 erythrocytic growth, LDH absorbance, 72 h; at 2 µM; stronger effect = higher value.
Assay [5] concerns the target Calcium-dependent protein kinase 1 (Plasmodium falciparum (isolate 3D7)) (UniProt P62344). Description: PfCDPK1 kinase inhibitors, biochemical, TCAMS library (AID 1159585; cut-off not given, nearly all actives have IC50 up to about 0.98 µM;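 further: inhibitors leave more ATP so luminescence rises with inhibition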). Conditions: recombinant PfCDPK1, Kinase-Glo ATP depletion luminescence. On the technique in general: Kinase-Glo measures the ATP left after a reaction by luminescence.
In assay [6] the target is Plasmodium falciparum protein kinase 6 (PK6, PF3D7_1337100) (UniProt Q8IDW1). Description: PfPK6 kinase inhibitors, biochemical, TCAMS library (AID 1159586). Conditions: recombinant PfPK6, Kinase-Glo ATP depletion luminescence.
Chain of Plasmodium falciparum protein kinase 6 (PK6, PF3D7_1337100) (Q8IDW1 1-305): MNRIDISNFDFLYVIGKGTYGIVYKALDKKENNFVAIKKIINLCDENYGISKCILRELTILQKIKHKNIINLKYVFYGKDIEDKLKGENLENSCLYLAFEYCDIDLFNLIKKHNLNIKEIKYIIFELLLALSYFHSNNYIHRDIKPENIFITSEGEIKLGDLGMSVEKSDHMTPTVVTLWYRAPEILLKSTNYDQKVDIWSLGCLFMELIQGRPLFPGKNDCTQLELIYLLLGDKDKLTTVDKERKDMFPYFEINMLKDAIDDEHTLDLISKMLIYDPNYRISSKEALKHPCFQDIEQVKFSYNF
The target of assay [7] is Protein kinase 7 (PK7), Plasmodium falciparum 3D7 (PF3D7_0213400) (UniProt Q7YTF7). Nature of the assay: inhibition of Plasmodium PK7 catalytic activity – biochemical, TCAMS antimalarial set, Kinase-Glo luminescence (AID 1159587). Particulars: recombinant PfPK7, Kinase-Glo ATP depletion luminescence.
Chain of Protein kinase 7 (PK7), Plasmodium falciparum 3D7 (PF3D7_0213400) (Q7YTF7 1-343): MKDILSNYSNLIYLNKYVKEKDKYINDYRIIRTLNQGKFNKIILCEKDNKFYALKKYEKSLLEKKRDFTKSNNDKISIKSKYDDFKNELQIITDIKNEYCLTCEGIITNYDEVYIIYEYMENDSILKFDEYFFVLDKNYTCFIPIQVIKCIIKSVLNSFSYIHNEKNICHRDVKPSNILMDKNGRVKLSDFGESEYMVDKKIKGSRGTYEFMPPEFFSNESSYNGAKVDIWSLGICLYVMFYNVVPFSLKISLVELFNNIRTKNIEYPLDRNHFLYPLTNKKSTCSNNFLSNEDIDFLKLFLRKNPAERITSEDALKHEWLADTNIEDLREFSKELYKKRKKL
Assay [8] concerns the target Calcium-dependent protein kinase 4 (Plasmodium falciparum (isolate 3D7)) (UniProt Q8IBS5). Description: PfCDPK4 kinase inhibitors, biochemical, TCAMS library (AID 1159588; cut-off not given, nearly all actives have IC50 up to about 0.91 µM). Conditions: recombinant PfCDPK4, Kinase-Glo ATP depletion luminescence.

A number with no mark means an inactive call. For part of these data: Measured potencies and affinities stand elsewhere. The source made the active and inactive calls. Unless noted, how the calls were made is not given here.

Chain of Calcium-dependent protein kinase 4 (Plasmodium falciparum (isolate 3D7)) (Q8IBS5 whole entry, looked up): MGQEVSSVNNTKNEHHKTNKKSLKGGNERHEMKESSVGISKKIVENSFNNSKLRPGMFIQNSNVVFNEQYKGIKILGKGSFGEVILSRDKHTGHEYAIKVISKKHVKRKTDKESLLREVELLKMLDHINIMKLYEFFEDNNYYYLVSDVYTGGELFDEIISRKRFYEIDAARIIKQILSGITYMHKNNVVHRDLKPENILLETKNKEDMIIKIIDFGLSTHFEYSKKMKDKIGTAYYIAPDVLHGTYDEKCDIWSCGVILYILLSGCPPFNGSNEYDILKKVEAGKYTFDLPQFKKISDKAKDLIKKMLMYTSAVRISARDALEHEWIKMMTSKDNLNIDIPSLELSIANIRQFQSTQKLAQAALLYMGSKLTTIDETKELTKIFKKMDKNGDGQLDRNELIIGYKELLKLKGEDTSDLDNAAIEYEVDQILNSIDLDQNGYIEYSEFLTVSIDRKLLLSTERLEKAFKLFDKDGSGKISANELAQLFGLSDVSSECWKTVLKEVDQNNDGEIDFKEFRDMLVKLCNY
Chain of Calcium-dependent protein kinase 1 (Plasmodium falciparum (isolate 3D7)) (P62344 whole entry, looked up): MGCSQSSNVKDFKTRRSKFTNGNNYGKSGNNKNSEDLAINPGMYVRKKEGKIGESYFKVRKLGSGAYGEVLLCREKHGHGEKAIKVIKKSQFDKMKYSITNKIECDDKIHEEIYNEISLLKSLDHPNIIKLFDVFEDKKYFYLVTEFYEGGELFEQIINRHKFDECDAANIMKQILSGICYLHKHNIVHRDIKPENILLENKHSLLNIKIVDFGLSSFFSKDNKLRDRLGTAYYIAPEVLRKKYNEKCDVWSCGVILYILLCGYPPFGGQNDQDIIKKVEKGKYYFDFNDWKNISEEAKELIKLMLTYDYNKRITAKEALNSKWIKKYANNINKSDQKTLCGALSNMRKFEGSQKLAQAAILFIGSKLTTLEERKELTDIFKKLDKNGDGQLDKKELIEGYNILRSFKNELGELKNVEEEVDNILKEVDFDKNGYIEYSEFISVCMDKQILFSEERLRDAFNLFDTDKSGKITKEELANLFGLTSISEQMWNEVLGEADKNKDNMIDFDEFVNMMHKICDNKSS

Regarding `Cc1ccccc1C1CCN(c2ccc(NC(=O)c3ccc(Cl)nc3)cc2)CC1`, the growth inhibition is 82% (active) in assay [1] and 92% (active) in assay [4]. Moreover, the values for the inhibition in assay [2] and in assay [3] were 43% and -2%, respectively. The result in assay [5], in assay [6], in assay [7] and in assay [8] was inactive.

On to `OCC1CCCCN1Cc1cccc(-c2cccc(-c3nc4ccccc4[nH]3)c2)c1` (stereo not drawn), for which the growth inhibition in assay [1] is 4%; in assay [4], 95% (active). For the same molecule, the inhibition in assay [2] is 24%; in assay [3] it was 0%. Also, the result in assay [5], in assay [6], in assay [7] and in assay [8] was inactive.

For `COc1ccc(CN2CCCN(Cc3cccc(NC(=O)c4ccc(Cl)c(Cl)c4)c3)CC2)cc1`, the growth inhibition in assay [1] was 19%; in assay [4], 86% (active). For the same molecule, the inhibition is 38% in assay [2] and 5% in assay [3]. The result in assay [5], in assay [6], in assay [7] and in assay [8] was inactive.

Consider `Cc1ccc(NC(=O)NC2CCN(CCCCCNC(=O)/C=C/c3ccc(Cl)c(Cl)c3)CC2)cc1`, for which the growth inhibition in assay [1] is 19%; in assay [4] it was 102% (active). Besides, the inhibition was 41% in assay [2] and -2% in assay [3]. Moreover, the result in assay [5], in assay [6], in assay [7] and in assay [8] was inactive.

As for `COc1ccc(CCc2ccc(-c3c(C)[nH]c(C)c(Cl)c3=O)cc2)cc1OC`, the growth inhibition in assay [1] is 97% (active); in assay [4], 99% (active). The inhibition in assay [2] was -5%; in assay [3], -7%. Further, the outcome in assay [5], in assay [6], in assay [7] and in assay [8] was inactive.

As to `CS(=O)(=O)c1ccc(-c2cncc(Cl)n2)cc1`, the growth inhibition is 95% (active) in assay [1] and 100% (active) in assay [4]. The inhibition in assay [2] is 8%; in assay [3] it was 7%. The outcome in assay [5], in assay [6], in assay [7] and in assay [8] was inactive.

For the molecule `Oc1ccc(C2CNCCc3c2cc(O)c(OCc2ccccc2)c3Cl)cc1` (stereo not drawn), the growth inhibition is 8% in assay [1] and 98% (active) in assay [4]. The values for the inhibition in assay [2] and in assay [3] were 14% and 5%, respectively. Further, the result in assay [5], in assay [6], in assay [7] and in assay [8] was inactive.

For the molecule `CN1CCC(N(Cc2ccc(-c3ccc(C(F)(F)F)cc3)cc2)C(=O)Cn2c(SCc3cccc(F)c3F)cc(=O)c3c2CCC3)CC1`, the growth inhibition in assay [1] is 83% (active); in assay [4], 89% (active). In addition, the inhibition was 50% (active) in assay [2] and 1% in assay [3]. Also, the result in assay [5], in assay [6], in assay [7] and in assay [8] was inactive.

Consider `CCC(=O)Nc1ccc(Nc2nc(C)cc(N3CCCC3)n2)cc1`, for which the growth inhibition is 2% in assay [1] and 91% (active) in assay [4]. For the same molecule, the inhibition in assay [2] was 34%; in assay [3], -2%. The outcome in assay [5], in assay [6], in assay [7] and in assay [8] was inactive.

Regarding `COc1ccc(CC(C)CON2C(N)=NC(N)=NC2(C)C)cc1` (stereo not drawn), the growth inhibition in assay [1] was 96% (active); in assay [4] it was 94% (active). In addition, the inhibition in assay [2] is 59% (active); in assay [3] it was -9%. The outcome in assay [5], in assay [6], in assay [7] and in assay [8] was inactive.

Turning to `NOCCCCOc1ccc(Cl)cc1`, the figures for the growth inhibition in assay [1] and in assay [4] were -1% and 98% (active), respectively. Further, the inhibition in assay [2] was 2%; in assay [3] it was -4%. The outcome in assay [5], in assay [6], in assay [7] and in assay [8] was inactive.

With `CCCCCCCCNCC(O)c1cc(-c2ccc(Cl)cc2)nc2cc(C)ccc12` (stereo not drawn), the growth inhibition in assay [1] and in assay [4] was 99% (active) in each case. Further, the inhibition is 0% in assay [2] and -2% in assay [3]. Also, the outcome in assay [5], in assay [6], in assay [7] and in assay [8] was inactive.

Regarding `c1csc(-c2nc(NCC3CCCO3)ncc2-c2ccsc2)n1` (stereo not drawn), the growth inhibition in assay [1] was 83% (active); in assay [4], 89% (active). For the same molecule, the inhibition in assay [2] was -4%; in assay [3], 1%. The result in assay [5], in assay [6], in assay [7] and in assay [8] was inactive.

As for `CCCCN(Cc1cnccc1-c1ccc(Br)cc1)c1ccc(C(O)(C(F)(F)F)C(F)(F)F)cc1`, the growth inhibition in assay [1] was 45%; in assay [4], 87% (active). For the same molecule, the figures for the inhibition in assay [2] and in assay [3] were 10% and 6%, respectively. Further, the outcome in assay [5], in assay [6], in assay [7] and in assay [8] was inactive.

Consider `Cc1[nH]c(C)c(-c2ccc(-c3ccc(OC(F)(F)F)cc3)cc2)c(=O)c1Br`, for which the growth inhibition in assay [1] was 97% (active); in assay [4], 96% (active). For the same molecule, the inhibition was 33% in assay [2] and -3% in assay [3]. Also, the outcome in assay [5], in assay [6], in assay [7] and in assay [8] was inactive.

For `O=C(Nc1cccc(-c2ccc(-c3nc4ccc(C(F)(F)F)cc4[nH]3)cc2)c1)c1ccncc1`, the growth inhibition in assay [1] was 90% (active); in assay [4], 100% (active). The inhibition was 79% (active) in assay [2] and -1% in assay [3]. Besides, the result in assay [5], in assay [6], in assay [7] and in assay [8] was inactive.

Turning to `COc1ccccc1CCNc1nc(C)cc(N[C@@H](Cc2ccccc2)C(=O)NCc2cccc(F)c2)n1`, the values for the growth inhibition in assay [1] and in assay [4] were 86% (active) and 99% (active), respectively. Also, the inhibition in assay [2] was 31%; in assay [3], -2%. Moreover, the outcome in assay [5], in assay [6], in assay [7] and in assay [8] was inactive.

On to `COc1ccc(C(=O)C2CCN(CCCCNC(=O)c3ccc(NC(=O)c4ccc(Cl)cc4)cc3)CC2)c(OC)c1`, for which the growth inhibition in assay [1] is 13%; in assay [4], 98% (active). For the same molecule, the results for the inhibition in assay [2] and in assay [3] were 47% and 4%, respectively. In addition, the outcome in assay [5], in assay [6], in assay [7] and in assay [8] was inactive.

For the molecule `O=C(NCC1CCN(Cc2cccc(C(F)(F)F)c2)C1)c1cc(-c2cccc(C(F)(F)F)c2)cs1` (stereo not drawn), the growth inhibition in assay [1] was 74% (active); in assay [4] it was 100% (active). Moreover, the values for the inhibition in assay [2] and in assay [3] were 35% and -2%, respectively. The outcome in assay [5], in assay [6], in assay [7] and in assay [8] was inactive.

Take `COc1ccc(CN2CCC(CNCC(c3ccccc3)c3ccccc3)CC2)cc1`: the values for the growth inhibition in assay [1] and in assay [4] were 95% (active) and 102% (active), respectively. Also, the inhibition in assay [2] is 84% (active); in assay [3], -4%. For the same molecule, the outcome in assay [5], in assay [6], in assay [7] and in assay [8] was inactive.

Regarding `COc1ccc2nccc([C@@H](O)CN3CCC(NC(=O)c4ccc(-c5ccc(C#N)cc5)cc4)CC3)c2c1`, the growth inhibition in assay [1] was 91% (active); in assay [4] it was 101% (active). For the same molecule, the inhibition in assay [2] was 42%; in assay [3] it was 4%. Further, the result in assay [5], in assay [6], in assay [7] and in assay [8] was inactive.

For the origin of these results see PubChem BioAssay.
